Sampled rows, rich in hits. Any-hit rate of the full collection: about 1.5%.
IL2 activator – activates IL-2 in a cell-based reporter assay; IL-2 activation reporter assay, cell-based qHTS; stimulated with anti-CD3/CD4/CD28 beads; in transgenic mouse T cells; activation, % (series mostly up to about 46 µM); 360,000 tested, 0.065% active; AID 652025; in the data active = activation above about 50%; inconclusive = mostly about 30% to 49%
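Unstimulated transgenic mouse T cells, 750 per well, received compound and, after 60 minutes, anti-CD3/anti-CD4 bead plus anti-CD28 stimulation. EGFP and DsRed were quantified after 18 hours.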
ALOX12 inh – inhibitors of human 12S-lipoxygenase ALOX12; 580,000 tested, 1.1% active; P18054; purified 12hLO, xylenol orange hydroperoxide absorbance; Potency, µM (doses to about 108 µM), hits mostly inhibitors; AID 1671190
Target sequence (P18054 whole entry, looked up): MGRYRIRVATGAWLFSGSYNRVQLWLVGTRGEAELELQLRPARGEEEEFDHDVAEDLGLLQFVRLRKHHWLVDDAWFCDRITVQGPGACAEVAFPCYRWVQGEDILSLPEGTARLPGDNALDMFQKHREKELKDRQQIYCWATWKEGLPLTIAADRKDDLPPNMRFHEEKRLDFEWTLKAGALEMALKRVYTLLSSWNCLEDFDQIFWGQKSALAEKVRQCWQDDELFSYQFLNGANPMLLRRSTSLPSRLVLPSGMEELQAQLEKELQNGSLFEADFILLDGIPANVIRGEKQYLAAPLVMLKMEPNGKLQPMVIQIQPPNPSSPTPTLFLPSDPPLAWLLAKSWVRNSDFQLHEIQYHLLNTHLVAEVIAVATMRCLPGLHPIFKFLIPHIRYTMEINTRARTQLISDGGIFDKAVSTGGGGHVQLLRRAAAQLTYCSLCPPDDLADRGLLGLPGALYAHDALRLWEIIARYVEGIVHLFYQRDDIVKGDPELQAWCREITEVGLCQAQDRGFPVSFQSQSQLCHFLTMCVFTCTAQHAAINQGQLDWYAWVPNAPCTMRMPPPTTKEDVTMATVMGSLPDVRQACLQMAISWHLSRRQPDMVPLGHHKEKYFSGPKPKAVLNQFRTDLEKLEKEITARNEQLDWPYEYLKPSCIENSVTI
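Purified human 12hLO at 150 nM in 25 mM Hepes, 0.01% Triton X-100, pH 7.0, preincubated 15 min at room temperature with compound. Reaction started with 40 uM arachidonic acid, 30 min at room temperature. Hydroperoxide measured by Fe-xylenol orange, 573/405 nm absorbance ratio.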
a7 integrin act – activators of alpha7 integrin expression for muscular dystrophy; 350,000 tested, 0.064% active; Potency, µM (series often up to 38.3 µM), usual class: activators; alpha7betagal myoblasts, beta-gal FDG fluorescence, 48 h; note: nearly all actives have a fitted effect of over 60% in size
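alpha7betagal+/- myoblasts (passage 13, 250/well) treated 48 h at 37C with compounds at 1:260 dilution of DMSO stock. Lysed, then beta-galactosidase activity read as FDG fluorescence (ex 480/em 540) after 30 min, with pre-read for autofluorescence.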
uPA surface inh – blocks generation of uPA at the cell surface; cell surface uPA generation assay, qHTS; Potency, µM (doses to about 38.3 µM), most hits filed as inhibitors; 330,000 tested, 0.31% active; AID 540303; active = well fitted inhibition curve with a large enough effect; inconclusive = small, poorly fitted or top-dose-only effect; inactive = no such curve, though single readings can be large or run the other way; tested in mouse RAW 264.7 cells; note: nearly all actives have a fitted effect of over 55% in size
Nrf2 ARE act – Nrf2 pathway activation; AREc32 ARE-luciferase reporter (MCF7-derived line), luminescence, 24 h; Potency, µM (series often up to 46.1 µM), actives largely listed as activators; 410,000 tested, 0.31% active; note: nearly all actives have a fitted effect of over 65% in size
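Luminescent ARE reporter assay in AREc32_Fluc cells: overnight plating at 37 deg C, 24 hr compound incubation, Steady-Glo added, 30 min RT before reading.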
Hits are given with their value; - = inactive; ? = inconclusive; . = no result given; [ ] = another dose, or the depositor's remark. Unless noted, calls come from the whole dose curve; as a rule, active = well fitted curve in the direction sought with a large enough effect; inconclusive = small, poorly fitted or top-dose-only effect, or another doubt; inactive = no such curve, though single readings can be large; an effect the other way counts as inactive or inconclusive.

SMILES	IL2 activator	ALOX12 inh	a7 integrin act	uPA surface inh	Nrf2 ARE act
CC(=O)N/N=C/C1=CCC2CC1C2(C)C (configuration not stated)	-	-	-	-	-
COc1cc(OC)c(-c2c3cc(O)c(=O)cc-3oc3cc(O)c(O)cc23)cc1OC	-	?	-	-	-
COc1ccc2[nH]c3c(NCc4ccco4)ncnc3c2c1	-	.	-[7.66 µM]	.	3.2µM
NC(=S)N/N=C/c1ccc(-c2ccc([N+](=O)[O-])cc2)o1	-	31.6µM	-	-	-
Cc1nn(C)cc1NC(=O)CN1CCC(=O)N(CC2CC2)C(C(C)C)C1 (configuration not stated)	.	-	.	.	.
CCc1ccc(-c2nc(CSCC(=O)NCCCOC)c(C)o2)cc1	.	-	.	.	.
CC(C(=O)NC1CCN(c2cnn(C)c(=O)c2)CC1)c1ccccc1 (configuration not stated)	.	-	.	.	.
CNC(=O)C1CN(c2ccc(OC)cc2)C(=O)N1 (configuration not stated)	.	-	.	.	.
Cc1cc(=O)oc2cc(OS(=O)(=O)c3cccc(OC(F)(F)F)c3)ccc12	.	-	.	.	.
CCCN1C(=O)[C@@H]2[C@@H](CCN2C(=O)CSCC(=O)O)N(Cc2cccs2)C1=O	.	32µM	.	.	.
CC1CCN(CC2CCCN(S(=O)(=O)c3ccc(F)cc3)CC2)CC1 (configuration not stated)	.	-	.	.	.
COC(=O)/C(C#N)=C/c1ccc(-c2ccc(S(N)(=O)=O)cc2)o1	-	-	-	-	-
Cc1ccccc1OCC(=O)Nc1ccccc1CO	-	-	-	-	10µM
CC1CCc2c(sc(NC(=O)c3cccs3)c2C(=O)O)C1 (configuration not stated)	-	?	-	3.98µM	-
Cc1noc2c(N3CCOCC3)cc(-c3ccc(F)cc3)nc12	.	-	.	.	.
Cc1cccc(N=C2NC(=O)/C(=C/C=C/c3ccco3)S2)c1C	-	10µM	-	-	?
COC(=O)c1ccsc1NC(=O)CCS(=O)(=O)c1ccc(Cl)cc1	-	?	-	?	15.8µM
CCSc1nnc2n(C)c(=O)c3c(n12)-c1ccccc1CC31CCCCC1	.	-	.	.	.
C[C@@H]1O[C@@H](OC[C@H]2O[C@@H](Oc3c(-c4ccc(O)c(O)c4)oc4cc(O)cc(O)c4c3=O)[C@H](O)[C@@H](O)[C@@H]2O)[C@H](O)[C@H](O)[C@H]1O	-	-	.	-	-
O=C(CN1CCCC1c1ccc2c(c1)OCCCO2)Nc1ccccc1Cl (configuration not stated)	.	-	.	.	.
CCOC(=O)Cn1c(=O)c2c3c(sc2n(CCCN(C)C)c1=O)CCCC3	.	-	.	.	.
COc1ccc(OC)c(-n2c(-c3cccc(O)c3)n[nH]c2=S)c1	-	3.55µM	-	-	-
COc1cc(OC)cc(C(=O)N2CCC3(CC2)NC(=O)N(c2cccc(F)c2)N3)c1	.	2.8µM	.	.	.
NS(=O)(=O)c1cccc(NC(=O)c2cc(=O)c3ccccc3o2)c1	-	?	?	-	12.6µM
CCOC(=O)NC1(NC(C)C)Oc2ccccc2O1	-	25µM	-	-	?
SMILES	IL2 activator	ALOX12 inh	a7 integrin act	uPA surface inh	Nrf2 ARE act
C=CCNS(=O)(=O)c1ccc(C(=O)NC(C)c2ncnn2CCC)cc1 (configuration not stated)	.	-	.	.	.
COc1cccc(OC)c1C(=O)Nc1nc(-c2ccccc2)cs1	-	-	-	-	-[9.22 µM]
CCNc1ccc(Br)cc(C(=O)/C=C/c2ccccc2Cl)c1=O	-	8.9µM	-	.	?
COC(=O)COc1cccc2c(=O)n(CC(=O)NCc3ccc(F)cc3)ccc12	-	-	-	0.631µM	-
Clc1nc(-c2ccccn2)nc2scc(-c3ccccc3)c12	-	-	-	10µM	?
CSc1ccccc1NC(=O)COc1ccccc1C	-	-	?	?	-
CCOCCCNC(=O)/C=C/c1ccc(C)cc1	.	-	.	.	.
Cc1sc(/N=C/c2ccc(Br)cc2)c(C#N)c1C	.	18µM	.	.	.
Cc1ccc(C)c(NC(=O)C2CCN(S(=O)(=O)c3cccs3)CC2)c1	.	-	.	.	.
Cc1cccnc1Nc1nc(-c2ccccc2)cs1	-	-	-	-	3.2µM
CN(Cc1ccc(N2CCCCC2)cc1)C(=O)CCC[C@H]1NC[C@@H]2C[C@H]1CN(Cc1ccccc1)C2	.	7.94µM	.	.	.
Cc1cccc(NC(=S)N2CCCCCC2)c1C	-	-	-	-	-
COC1CCC12CCN(C(=O)c1cc(C)n(C)n1)CC2 (configuration not stated)	.	-	.	.	.
CCOC(=O)c1ccc(NC(=O)CSc2nnc(-c3cccc(Cl)c3)n2C)cc1	.	-	.	.	.
CCOc1ccc(-c2noc(-c3nnn(-c4cccc(Cl)c4C)c3N)n2)cc1	.	-	.	.	.
N#Cc1c(NCc2ccccc2)ccnc1NCc1cccnc1	-	-	-	-	-

Screening results as filed in PubChem.
